Results from PubChem BioAssay.
For some assays here: Results with a measured potency or affinity are listed apart. Active and inactive are the calls of the source. Cut-off read from the data, not from the text of the source, unless noted: active = parasite load remaining mostly below about 12% (no sharp cut-off); inactive = mostly above about 10%. Peptide text beside a SMILES is read from it.

Assays:
[1] = blockers of polyQ-driven CASP3 activation – cell-based (AID 1583); conditions: polyglutamine-induced caspase-3 activation, cell assay; stronger effect = higher value;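 tested at 10 µM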
[2] = yeast 75Q aggregation reduction – 75Q-TubU reporter (AID 1593); conditions: Yeast 75Q polyglutamine aggregation reporter
[3] = restoration of touch response, mutant HTT neurons – whole organism, C. elegans mechanosensory neurons, N-terminal huntingtin (AID 1599); conditions: C. elegans polyQ-huntingtin mechanosensory neurons, stronger effect = higher value
[4] = blockers of cytochrome c efflux from mitochondria – biochemical, purified mitochondria (AID 1603); conditions: stronger effect = lower value;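 note: mouse liver mitochondria challenged with calcium chloride; signal normalized to the plate average as 100%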
[5] = polyglutamine aggregate formation blockers (AID 1604); conditions: polyglutamine-induced protein aggregation inhibition assay; stronger effect = higher value; tested at 2.5 µM
[6] = glutamate transport activators, MN-1 cells, MN-1 cell line (AID 1612); conditions: MN-1 motor neuron cells, stronger effect = higher value;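 note: tested at 1 µM final; 0% = mean of DMSO vehicle wells on each plate; positive means more glutamate uptake than control and negative means less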
[7] = GFP-Q80 aggregate reduction, neuronal-like cells, cell-based, NGF-treated PC12, GFPQ80 (AID 1614); conditions: PC12 NGF-treated GFP-polyQ80 inclusion reduction;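 note: lower means fewer inclusions and 0 means no inclusions at all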
[8] = 75Q-TubH aggregate inhibition, S. cerevisiae, yeast (AID 1616); conditions: S. cerevisiae 75Q-TubH polyglutamine aggregation suppression; stronger effect = higher value
[9] = P. berghei load reduction in hepatocytes – cell-based, HepG2, luciferase luminescence, HepG2 viability, primary screen (AID 624349);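 note: 100% = mean of DMSO negative control wells on the same plate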; conditions: P. berghei liver stage in HepG2, luciferase luminescence, concentration not given here; parasite load remaining: stronger effect = lower value; viability: measured here: HepG2 viability without parasites
[10] = compounds altering circadian rhythm period length – cell-based, LOPAC library, luminescence reporter (AID 2774; call rule not given here;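 note: values are relative to mean of DMSO wells on each plate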); conditions: circadian reporter cells, at 7 µM, actives lie on both sides

Structure (SMILES) | inhibition [1] [%] | score [2] | rescue above control [3] | cytochrome c release ratio [4] | inhibition of aggregation [5] [%] | glutamate uptake change [6] [%] | inclusion score [7] | aggregation suppression score [8] | parasite load remaining [9] | viability [9] [%] | period change [10]
CC1(C)O[C@@H]2C[C@H]3C4C[C@H](F)C5=CC(=O)C=CC5(C)[C@@]4(F)[C@@H](O)C[C@]3(C)[C@]2(C(=O)CO)O1 (stereo not given in full) | -27.2 | 1.29 | -9.42 | 0.94 | 61.1 | 15.9 | 2 | 1.43 | – | – | –
CC(=O)OCC(=O)[C@@]1(O)CC[C@H]2C3CCC4=CC(=O)CCC4(C)[C@@]3(F)[C@@H](O)CC21C (stereo not given in full) | 9.6 | 1 | 20.3 | 0.71 | 88.9 | 7.44 | 2 | 1.14 | – | – | –
NCC1OC(OC2C(N)CC(N)C(OC3OC(CO)C(O)C(N)C3O)C2O)C(N)C(O)C1O (stereo not given) | 27.6 | 0.94 | -18 | 4.45 | 8.33 | -14.8 | 2 | 1.28 | – | – | –
COc1cccc(C(=O)c2ccccc2O)c1O | -4.26 | 0.2 | 0 | 1.59 | 85.8 | -9.84 | – | 0.104 | – | – | –
NCCCCC(N)C(=O)NC(Cc1c[nH]c2ccccc12)C(=O)NC(CCCCN)C(=O)O (stereo not drawn) (H-Lys-Trp-Lys-OH; configuration not given here) | 5.19 | 1.32 | 22.9 | 0.99 | 83.9 | 46.5 | 2 | 1.18 | – | – | –
CN[C@@H]1[C@H](O)[C@H](NC)[C@H]2O[C@@]3(O)C(=O)C[C@@H](C)O[C@H]3OC2[C@H]1O (stereo not given in full) | 1.15 | 1.13 | -5.98 | 0.86 | 42.9 | 4.38 | 2 | 1.36 | – | – | –
CC(C)[C@@H](C)/C=C/[C@@H](C)C1CC[C@H]2/C(=C/C=C3\C[C@@H](O)CC[C@@H]3C)CCC[C@]12C (stereo not given in full) | 63.6 | 0.42 | 5.3 | 0.91 | 83.3 | -13.9 | – | 0.578 | – | – | –
NC[C@@H]1O[C@H](O[C@@H]2[C@@H](CO)OC(O[C@@H]3[C@@H](O)[C@H](N)C[C@H](N)[C@H]3OC3O[C@H](CO)[C@@H](O)[C@H](O)[C@H]3N)[C@@H]2O)[C@H](N)[C@@H](O)[C@@H]1O (stereo not given in full) | -9.63 | 1.53 | 1.69 | 1.36 | 42.9 | -14.4 | 2 | 1.65 | – | – | –
O=c1cc(-c2ccccc2)oc2cc(O)c(O)cc12 | 18.9 | 1.42 | 7.3 | 1.21 | 41 | 11 | 2 | 0.852 | – | – | –
CC1CC2C3CCC4=CC(=O)C=CC4(C)[C@@]3(F)C(O)CC2(C)[C@@]1(O)C(=O)CO (stereo not given in full) | 7.1 | 1.26 | 8.02 | 1.12 | 59.3 | -14.9 | 2 | 1.3 | – | – | –
CC(=O)N[C@@H](Cc1c[nH]c2ccccc12)C(=O)O | 20.8 | 1.18 | 0.41 | 0.48 | 74.4 | 9.72 | 2 | 1.31 | 106% (inactive) | 70.5 | –
CCC(=O)O[C@@H](O[P@](=O)(CCCCc1ccccc1)CC(=O)N1C[C@H](C2CCCCC2)C[C@H]1C(=O)O)C(C)C | 5.65 | 0.97 | 2.83 | 0.8 | 47.1 | 4.48 | 2 | 0.527 | – | – | –
CC12CC[C@@H]3c4ccc(O)cc4CCC3[C@@H]1CCC2=O (stereo not given in full) | -0.88 | 0.11 | 10.3 | 0.91 | 62 | -29 | 2 | 0.566 | – | – | –
CC(=O)[C@H]1CCC2C3CC=C4C[C@@H](O)CC[C@]4(C)C3CC[C@@]21C (stereo not given in full) | 19.7 | 0.01 | -2.78 | 1.03 | 66.7 | -1.9 | 2 | 0.0851 | 85.1% (inactive) | 69.9 | –
NCCNC(=O)c1ccc(Cl)cc1 | -45.7 | 1.23 | -2.85 | 1.14 | 66.7 | 11.9 | 2 | 1.48 | – | – | 0.02 h (inactive)
NCC1CCC(N)C(OC2C(N)CC(N)C(OC3OC(CO)C(O)C(N)C3O)C2O)O1 (stereo not given) | -33.2 | 0.99 | -7.39 | 0.86 | 4.76 | 14.5 | 1.5 | 1.46 | – | – | –
CC(Oc1ccccc1)C(=O)NC1C(=O)N2C(C(=O)O)C(C)(C)S[C@H]12 (stereo not given in full) | 11.5 | 1.28 | -11.5 | 0.66 | 83.6 | 4.57 | 2 | 1.04 | – | – | –
CC(C)CC1NC(=O)CNC1=O (stereo not given) | 8.98 | 1.33 | -6.28 | 1.01 | -30.2 | -1.97 | 2 | 0.832 | – | – | –
C[C@@H]1OC(Oc2c(-c3ccc(O)c(O)c3)oc3cc(O)cc(O)c3c2=O)[C@H](O)[C@H](O)[C@H]1O (stereo not given in full) | -5.21 | 1.19 | 16.2 | 0.64 | 72.2 | -4.44 | 2 | 1.5 | – | – | –
CC(N)C(O)c1cccc(O)c1 (stereo not given) | -31.9 | 1.32 | 2.5 | 0.89 | 91.7 | -5.75 | 2 | 1.46 | 141% (inactive) | 88.5 | –
CCN(CCCc1ccccc1)CCCc1ccccc1 (tested in a mixture with another compound) | 13.3 | 1.17 | -6.75 | 0.86 | 31.7 | 20.1 | 2 | 1.65 | – | – | –
Cc1cc(Nc2ccccc2C(=O)O)ccc1Cl | -21.2 | -0.11 | -9.28 | 4.31 | 77.8 | -15.3 | 1 | -0.491 | – | – | –
CC12CCC(CC1=O)C2(C)C (stereo not given) | 15.1 | 1.08 | 1.05 | 1.24 | 43.2 | 5.12 | 2 | 1.49 | – | – | –
CC1(C)O[C@@H]2CC3C4CCC5=CC(=O)CCC5(C)C4(F)C(O)CC3(C)[C@]2(C(=O)CCl)O1 (stereo not given in full) | -34.5 | 1.26 | -3.98 | 1.36 | 79.5 | 12.8 | 2 | 1.1 | 190% (inactive) | 88.4 | –
COC(=O)C(C)C[N+](C)(C)C (stereo not given) | -13.8 | 1.1 | -5.92 | 1.54 | 60.6 | 0.97 | 2 | 1.5 | – | – | –
C[C@@H]1CC2C3C[C@H](F)C4=CC(=O)C=CC4(C)C3(F)[C@@H](O)CC2(C)C1C(=O)COC(=O)C(C)(C)C (stereo not given in full) | 26.8 | 0.1 | -3.49 | 1.09 | 38 | 10.9 | 2 | 0.899 | – | – | –
